MITF inh: human MITF inhibition, primary screen. inhibition, % at 2.6 µM. AlphaScreen MITF homodimerization, bead proximity signal. O75030. actives 0.91% (n = 650,000). AID 1259374; in the data active = inhibition above about 50%;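 also: 0% = vehicle wells with protein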
TEAD-YAP block: TEAD-YAP interaction inhibition | HEK-TIYL cells, TEAD-Gal4/YAP UAS-luciferase luminescence | inhibition, % at 9.12 µM | actives 1.4% (n = 640,000) | AID 1259422; in the data active = inhibition above about 32%;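 also: 0% = median of test compound wells and 100% = reference inhibitor wells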
GPR151 activ: activates the human receptor GPR151. PathHunter beta-arrestin GPR151 cells, luminescence. activation, % at 11.2 µM. actives 1% (n = 650,000). AID 1508602; in the data active = activation above about 4.9%;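 also: 0% = median of compound wells and 100% = cells with positive control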
FBW7 act: activators of human E3 ligase FBW7; Q969H0; AlphaScreen FBW7–phospho-cyclin E peptide binding, activator screen; normalized activity (activation), % at 26.1 µM; actives 0.13% (n = 650,000); AID 1259310; in the data active = normalized activity above about 1.9%;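 also: purified mutant Fbw7 with reduced substrate affinity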
MITF confirm: human MITF inhibition, confirmation | shares compounds with MITF inh | AlphaScreen MITF homodimerization, biotin/His-MITF beads | inhibition, % at 2.6 µM | actives 16% (n = 4,700) | AID 1259372;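 active = inhibition above a cutoff derived from the DMSO control wells, cut at about 28% in these data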;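 also: 0% = MITF dimer wells with DMSO only; inhibitors lower the bead chemiluminescence by keeping MITF from dimerizing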
AS interf DR: counter-screen: compounds optically interfering with AlphaScreen; shares compounds with MITF inh; AlphaScreen optical interference counterscreen, cell-free; IC50, µM; actives 6% (n = 480); call rule not given here
AS interf ctr: AlphaScreen optical interference, counter-screen; shares compounds with MITF inh; LysRS AlphaScreen counterscreen, signal interference, triplicate; inhibition, % at 2.6 µM; actives 7.6% (n = 4,700);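 active = inhibition above a cutoff derived from the DMSO control wells, cut at about 30% in these data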
Numbers without * were called inactive. Rows were chosen to be rich in hits. Some 3.5% of all compounds tested hit in one or more screens of this group.

What do the screens show for `COc1cc(C(=O)N2CCN(Cc3cccc(F)c3)CC2)cc(OC)c1OC`?
MITF inh: 53.6*; TEAD-YAP block: -2.6; GPR151 activ: -1.2; FBW7 act: -0.2; MITF confirm: 7.1; AS interf ctr: 2.1

How did COC(=O)Cn1c(=O)c2c(nc3n2CCCN3Cc2ccco2)n(C)c1=O do in these assays?
MITF inh: 16.8; TEAD-YAP block: -1.1; GPR151 activ: -0.6; FBW7 act: 0.5

How did CCC(=O)Nc1ccccc1C(=O)OCC(=O)c1cccc([N+](=O)[O-])c1 do in these assays?
MITF inh: 55.5*; TEAD-YAP block: -2.8; GPR151 activ: -0.1; FBW7 act: 0.3; MITF confirm: -0.7; AS interf ctr: -7.5

Results for COc1ccccc1COCC(O)CNC(C)(C)C (stereo not drawn) ?
MITF inh: 38.5; TEAD-YAP block: 10.2; GPR151 activ: 0.8; FBW7 act: -0.1

Results for COc1cc(CN2CCN(CC3CC4C=CC3C4)CC2)cc(OC)c1O (stereo not drawn) ?
MITF inh: 66.4*; TEAD-YAP block: -8.3; GPR151 activ: -0.9; FBW7 act: 0.0; MITF confirm: 9.2; AS interf ctr: 27.0

What do the screens show for `O=C(O)c1cccc(-c2cc(C(=O)O)ncc2C(=O)O)c1`?
MITF inh: 57.2*; TEAD-YAP block: -1.1; GPR151 activ: 2.0; FBW7 act: -1.2; MITF confirm: 15.6; AS interf ctr: 37.8*

Results for COc1ccc(OC)c(CN2CCN(Cc3ccc(SC)cc3)CC2)c1 ?
MITF inh: 76.0*; TEAD-YAP block: 5.0; GPR151 activ: -0.3; FBW7 act: -0.3; MITF confirm: 13.7; AS interf ctr: 17.6

Results for O=C(CN1CCN(c2ccccc2F)CC1)NCCC1=CCCCC1 ?
MITF inh: 67.6*; TEAD-YAP block: -5.6; GPR151 activ: -0.1; FBW7 act: 0.1; MITF confirm: 12.1; AS interf ctr: 11.2

What do the screens show for `O=C(CN(c1ccc(Cl)c(C(F)(F)F)c1)S(=O)(=O)c1ccccc1)NCc1cccnc1`?
MITF inh: 50.9*; TEAD-YAP block: 5.5; GPR151 activ: 0.3; FBW7 act: -0.1; MITF confirm: -4.1; AS interf ctr: -5.9

What do the screens show for `O=C(c1cc(F)c(F)cc1Cl)N1CCN(c2cc(N3CCCCC3)c(F)cc2[N+](=O)[O-])CC1`?
MITF inh: -2.2; TEAD-YAP block: 7.4; GPR151 activ: -0.9; FBW7 act: -0.4

How did COc1ccc(S(=O)(=O)Nc2ccc(N3CCCC3=O)cc2)cc1F do in these assays?
MITF inh: 14.4; TEAD-YAP block: 9.0; GPR151 activ: -0.6; FBW7 act: 0.0

Results for Cc1ccccc1NS(=O)(=O)c1cc(C(=O)NC2CCCC2)ccc1C ?
MITF inh: 11.7; TEAD-YAP block: 8.6; GPR151 activ: 0.3; FBW7 act: 0.8

Results for C#CCN1Cc2cc(OC)c(OC)cc2C2(CCCC2)C1 ?
MITF inh: 8.7; TEAD-YAP block: -11.3; GPR151 activ: 1.4; FBW7 act: -0.1

What do the screens show for `O=C(CN1CCN(C(=O)NCc2ccc(Cl)cc2)CC1)c1cccs1`?
MITF inh: 58.9*; TEAD-YAP block: 3.5; GPR151 activ: -2.4; FBW7 act: 1.1; MITF confirm: 7.9; AS interf ctr: 18.9

What do the screens show for `CCOc1ccc(S(=O)(=O)Nc2cc(C(C(=O)OC(C)C)C(=O)C(F)(F)F)c(O)c3ccccc23)cc1` (stereo not drawn)?
MITF inh: -2.3; TEAD-YAP block: 9.9; GPR151 activ: 0.8; FBW7 act: 0.0

What do the screens show for `CCOc1ccc(C(c2nnnn2Cc2ccc(F)cc2)N2CCN(C)CC2)cc1` (stereo not drawn)?
MITF inh: 0.2; TEAD-YAP block: -5.6; GPR151 activ: 1.8; FBW7 act: -0.1

What do the screens show for `COc1cccc(CN2CCC(N3CCN(c4ccccc4)CC3)CC2)c1OC`?
MITF inh: 55.5*; TEAD-YAP block: 5.5; GPR151 activ: 0.3; FBW7 act: 0.0; MITF confirm: -8.5; AS interf ctr: -3.0

Results for CCS(=O)(=O)N1CCN(Cc2cccc(OC)c2)CC1 ?
MITF inh: 56.5*; TEAD-YAP block: 13.5; GPR151 activ: -0.9; FBW7 act: -0.1; MITF confirm: 9.6; AS interf ctr: 17.5

Source: PubChem
